HIF-2a inh = inhibitors of HIF-2a. 360,000 compounds, 0.72% hits. inhibition, % at 18.8 µM. 786-0 RCC cells HIF-2a reporter, luciferase luminescence, overnight. AID 624352;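 active = inhibition of the luminescence signal of 40% or more relative to plate controls, in a single-dose primary screen at 18.75 µM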
KKLEB cytotox = reduces viability of KKLEB cystic fibrosis airway cells | KKLEB CF airway cells viability, ATPlite luminescence, overnight; stronger effect = lower value; cells stimulated with P. aeruginosa culture filtrate | activity change (cytotoxicity), % at 5 µM | 360,000 compounds, 0.36% hits | AID 602141;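 active = corrected activity change at or below -50% at 5 µM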
Peg3 prom inh = Peg3 promoter activity inhibition. HeLa PEG-Prom luciferase reporter, luminescence, overnight. inhibition, % at 20 µM. 360,000 compounds, 1.7% hits;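 active = inhibition of at least 50% at 20 µM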
Shn3 inh set2 = Schnurri-3 reporter inhibition in Clone20 osteoblasts | Clone20 osteoblast Shn3 3'UTR firefly luciferase, 24 h | inhibition, % at 12.5 µM | 360,000 compounds, 0.52% hits;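 active = mean inhibition of at least 75% with every replicate also reaching 75%; inconclusive = mean inhibition at least 75% but some replicate below; inactive = mean inhibition below 75%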
CF NFkB block = cystic fibrosis NF-kB activation inhibition. KKLEB NF-kB-GFP reporter, PAF-induced, GFP fluorescence overnight. inhibition, % at 5 µM. 360,000 compounds, 0.86% hits;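 active = at least 50% inhibition at 5 µM, scaled per plate between neutral and stimulator controls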;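 note: PAF is a Pseudomonas aeruginosa culture filtrate used as stimulus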
Numbers stand for hits; – = inactive; ? = inconclusive; ! = not active in a repeat. Rows were chosen to be rich in hits. Some 2.6% of all compounds tested hit in one or more screens of this group.

SMILES | HIF-2a inh | KKLEB cytotox | Peg3 prom inh | Shn3 inh set2 | CF NFkB block
Cc1cc(=O)[nH]c(N/N=C/c2ccccn2)n1 | – | – | – | 89 | –
CCN(CC)CCCN=C1N[C@@H](c2cccc(C(F)(F)F)c2)C(C(=O)OC)=C(C)N1CC | – | – | 51 | – | –
COc1cccc(CNc2ncnc3ccc(-c4c(C)noc4C)cc23)c1 | – | – | – | – | –
O=C(NC1CCSc2ccccc21)c1ccc(C(F)(F)F)cc1 (stereo not drawn) | – | – | – | – | –
O=C(CNC(=O)c1cccc(F)c1)N/N=C/c1cc(Br)ccc1OC(=O)/C=C/c1ccco1 | – | – | – | 87 | –
CCOc1ccccc1N1CCN(c2ncnc3scc(-c4ccc(OC)cc4)c23)CC1 | – | – | 59 | – | –
Cc1ccc(C(=O)N/C(=C\c2cccs2)C(=O)NCCCN2CCOCC2)cc1 | – | – | – | – | –
CCOc1cc(N2CCOCC2)c(OCC)cc1NC(=O)c1cc(-c2ccco2)nc2ccccc12 | – | – | – | 92 | 99
CCCCCCCC[n+]1cccc(C(=O)N(CC)CC)c1 | – | – | – | – | –
Cc1ccc(C)c(N2CCN(CCN3CCCCC3)CC2)c1 | – | – | – | – | –
O=C(O)c1ccc(S(=O)(=O)N(Cc2ccccc2)C2CCCCC2)cc1 | – | – | – | – | –
CCCCCCCCCCCCCCCC[n+]1cccc(C(=O)N(CC)CC)c1 | 46 | -93! | 105 | – | 91!
COc1cc(/C=C/C(=O)N2CCCN(C(=O)/C=C/c3cc(OC)c(OC)c(OC)c3)CC2)cc(OC)c1OC | – | – | – | – | –
O=C(NC1(Cc2ccccc2)CCN(Cc2ccc(-c3ccccc3)cc2)C1=O)c1ccccc1 (stereo not drawn) | – | – | 85.2 | – | –
O=C1/C(=C\c2cc(Br)cc(Br)c2O)SC(=S)N1Cc1ccccc1 | – | – | 73 | – | –
C=CCn1c(SCC(=O)Nc2sccc2C(N)=O)nc2sc(CC)cc2c1=O | – | – | 57.4 | – | –
Cc1ccc2c(c1)N(C)/C(=C/c1cccc[n+]1C)S2 | – | – | – | 87.5 | –
ClCc1nc2ccccc2n1Cc1ccccc1 | – | – | 107 | – | –
O=C(CCl)Nc1ccc(N=Nc2ccccc2)cc1 | – | – | 107.0 | – | –
CCOc1cccc2sc(N(CCCN(C)C)C(=O)c3ccc(C(=O)c4ccccc4)cc3)nc12 | – | – | – | – | –
CCc1ccc(C(O)(c2ccccc2OC)C(CN2CCOCC2)c2ccccc2)cc1 (stereo not drawn) | – | – | – | – | –
O=C1Nc2cc(Cl)ccc2Nc2cscc21 | – | – | – | – | –
O=C(Cc1ccc(Cl)cc1)Nc1ccc(N2CCN(C(=O)c3ccco3)CC2)cc1 | – | – | – | 90 | –
O=C(COC(=O)c1c2c(nc3ccccc13)CCCC2)Nc1ccc2c(c1)OCO2 | – | – | – | – | –
Cc1cccc(NC(=O)Cn2nc(-c3cccs3)ccc2=O)c1C | – | – | – | – | –
SMILES | HIF-2a inh | KKLEB cytotox | Peg3 prom inh | Shn3 inh set2 | CF NFkB block
CCC(=O)Nc1ccc2c(c1)nc(CCNC(=O)c1ccco1)n2C | – | – | – | – | –
O=C(O)c1cccc(-c2noc(-c3cccc(Cl)c3)n2)c1 | 78.9 | – | 53.5 | – | –
Cc1ccc(CN(Cc2cc3cccc(C)c3[nH]c2=O)C(=S)NCCCN(C)C)cc1 | – | – | 86.7 | – | –
COc1ccc(CCNC(=O)c2ccc(-c3cccc([N+](=O)[O-])c3)o2)cc1OC | – | – | – | – | –
O=C1/C(=C\c2ccc(Cl)c(Cl)c2)CN(C(=O)CCN2CCOCC2)C/C1=C/c1ccc(Cl)c(Cl)c1 | 93.8 | -78.1 | 98.1 | 98.7 | 90.1
CCc1nc2ccc(C(=O)Nc3cc(-c4ccccc4)ccc3OC)cn2c1N(CC)CCN(C)C | – | – | 84.5 | – | –
O=C(NCc1ccc(Cl)cc1)c1ccc(CNc2c(N3CCCC3)c(=O)c2=O)cc1 | 51 | – | – | – | –
N#CCSc1nc2cc(C(=O)N3CCC(C(N)=O)CC3)ccc2c2nc3ccccc3n12 | – | – | – | – | 68
COc1ccc(CCNCC(O)COc2ccc(Cl)cc2)cc1OC (stereo not drawn) | – | – | – | – | –
Cc1cc(C(=O)NNC(=S)Nc2ccccc2)nn1C | – | – | – | – | –
CN(c1ccccc1)S(=O)(=O)c1cccc(C(=O)OCC(=O)NCc2ccc3c(c2)OCO3)c1 | – | – | – | – | –
CSCCC(N=C(NS(=O)(=O)c1ccccc1)c1ccccc1)C(=O)O (stereo not drawn) | – | – | – | – | –
CCCCCCCCC1=NCCc2c1[nH]c1ccccc21 | – | – | 90.9 | – | –
C(=N\Nc1nc(-c2cccnc2)nc2ccccc12)/c1ccccc1 | – | – | – | – | –
N#Cc1c(-c2ccc(Br)cc2)cc(-c2cccnc2)nc1N | – | – | – | – | –
COC(=O)C1=C(C)N(Cc2ccccc2)C(=NCCc2c[nH]c3ccccc23)N[C@H]1c1cccc(F)c1 | – | – | 102 | 98 | –
COc1cc(OC)cc(C(=O)NCCCN2CCN(CCCNC(=O)c3cc(OC)cc(OC)c3)CC2)c1 | – | – | – | – | –
COc1ccc(S(=O)(=O)NCCCN2CCCC2=O)c(OC)c1 | – | – | – | – | –
OCCNCCO | – | – | – | – | –
COc1ccccc1CNC(=O)CN1CCN(Cc2ccc(Cl)cc2)C1=O | – | – | – | – | –
O=C(CCN1C(=O)c2ccccc2C1=O)Nc1ccccc1C(F)(F)F | – | – | – | – | –
CC(N)c1csc(NC(=O)Nc2cccc(C(F)(F)F)c2)n1 (stereo not drawn) | – | – | 78.0 | – | –
CCC(=O)Nc1cc(SCCO)cc([N+](=O)[O-])c1 | – | – | – | – | –
CN(CC(=O)Nc1ccccc1Cl)C(=O)c1cccc(S(=O)(=O)N2CCN(c3ccccc3)CC2)c1 | – | – | – | 87.4 | –
Cc1cc(C)nc(Nc2nc(C(N)Cc3ccc(C(F)(F)F)cc3)cs2)n1 (stereo not drawn) | – | – | 102 | – | –
SMILES | HIF-2a inh | KKLEB cytotox | Peg3 prom inh | Shn3 inh set2 | CF NFkB block
O=C(N=C1SC2CS(=O)(=O)CC2N1Cc1ccc(Cl)cc1)C1CCCO1 (stereo not drawn) | – | – | – | – | –
CN(Cc1ccccc1)C(=O)c1cccc(NC(=O)Cc2ccc([N+](=O)[O-])cc2)c1 | – | – | – | 88.0 | –
CCOC(=O)C1CCN(c2ccccc2CN2CCN(c3ccccc3OCC)CC2)CC1 | – | – | 92 | – | –
Cc1cc(C)c(S(=O)(=O)N2CCCCC2)cc1N(C)S(=O)(=O)c1ccc(Cl)cc1 | – | – | 98 | – | –
CCCC#Cc1ccc2c(c1)O[C@@H](CN(C)Cc1ccc3c(c1)OCO3)[C@H](C)CN([C@@H](C)CO)S2(=O)=O | – | – | 62.5 | – | –
CN(Cc1cccc(F)c1)C(=O)c1cccc(S(=O)(=O)N2CCN(Cc3ccccc3)CC2)c1 | – | – | – | – | –

Source: PubChem (several laboratories)
